# Shown are actives, neighbours in structure and some others; about 13% of the full set was active somewhere.
# USP28 block = inhibitors of human USP28 deubiquitinase; 3% of 47,000 active; purified USP28, Ub-rhodamine cleavage fluorescence, 30 min; Q96RU2; inhibition, % at 25 µM
# Target sequence (Q96RU2 whole entry, looked up): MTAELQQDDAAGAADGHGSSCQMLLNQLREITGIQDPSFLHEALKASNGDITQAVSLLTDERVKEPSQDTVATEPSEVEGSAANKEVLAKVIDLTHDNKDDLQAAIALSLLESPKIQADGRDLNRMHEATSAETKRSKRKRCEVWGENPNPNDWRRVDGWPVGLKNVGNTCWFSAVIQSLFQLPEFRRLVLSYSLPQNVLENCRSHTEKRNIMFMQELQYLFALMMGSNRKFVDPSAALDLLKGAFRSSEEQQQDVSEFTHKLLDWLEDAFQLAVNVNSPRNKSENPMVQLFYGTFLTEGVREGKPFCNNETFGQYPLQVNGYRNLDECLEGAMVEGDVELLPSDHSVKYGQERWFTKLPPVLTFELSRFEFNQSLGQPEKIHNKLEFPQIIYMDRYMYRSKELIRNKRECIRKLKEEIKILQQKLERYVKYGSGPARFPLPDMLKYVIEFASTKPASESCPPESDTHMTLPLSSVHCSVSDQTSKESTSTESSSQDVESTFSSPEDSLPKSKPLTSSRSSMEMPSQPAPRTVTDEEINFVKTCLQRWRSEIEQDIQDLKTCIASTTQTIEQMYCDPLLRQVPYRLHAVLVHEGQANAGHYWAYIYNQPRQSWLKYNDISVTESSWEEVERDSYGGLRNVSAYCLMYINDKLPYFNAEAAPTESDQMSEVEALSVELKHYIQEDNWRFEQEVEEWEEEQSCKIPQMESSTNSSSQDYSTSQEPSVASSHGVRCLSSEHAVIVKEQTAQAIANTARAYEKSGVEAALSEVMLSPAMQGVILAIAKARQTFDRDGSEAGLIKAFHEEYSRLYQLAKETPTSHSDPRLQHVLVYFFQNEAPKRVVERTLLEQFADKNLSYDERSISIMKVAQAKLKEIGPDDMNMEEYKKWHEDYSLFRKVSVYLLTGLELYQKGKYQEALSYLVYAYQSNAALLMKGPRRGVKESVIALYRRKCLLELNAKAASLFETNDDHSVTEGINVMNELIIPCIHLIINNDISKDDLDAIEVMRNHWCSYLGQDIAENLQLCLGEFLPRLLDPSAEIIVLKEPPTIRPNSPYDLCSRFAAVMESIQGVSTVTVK
# USP30 inh = human USP30 deubiquitinase inhibition; AID 1645860; purified USP30, Ub-rhodamine cleavage fluorescence; 5.3% of 47,000 active; inhibition, % at 25 µM; Q70CQ3
# USP8 block = blocks human USP8 ubiquitin-rhodamine cleavage; 4.2% of 47,000 active; purified USP8, Ub-rhodamine cleavage fluorescence, 30 min; P40818; inhibition, % at 20 µM
# OTUD3 inh = inhibitors of human OTUD3 deubiquitinase; Q5T2D3; purified OTUD3, Ub-rhodamine fluorescence, 2 h; inhibition, % at 25 µM; 0.7% of 47,000 active; AID 1645858
# USP17 inh = blocks human USP17 ubiquitin-rhodamine cleavage | 6.5% of 47,000 active | purified USP17, Ub-rhodamine cleavage fluorescence, 3 h | A8MUK1 | inhibition, % at 50 µM
# USP10 inh = blocks human USP10 ubiquitin-rhodamine cleavage | purified USP10, Ub-rhodamine fluorescence, 60 min | inhibition, % at 20 µM | 1.1% of 47,000 active | AID 1645856
# Numbers without * were called inactive; / = not tested or not shown. Rule as the data show it: active = inhibition above about 30%; inactive = the rest.
SMILES,USP28 block,USP30 inh,USP8 block,OTUD3 inh,USP17 inh,USP10 inh
COc1ccc(C(=O)N(Cc2ccc(C)cc2)Cc2ccco2)cc1,30,34*,12,16,33*,9
CC(=O)Nc1cccc(-c2nc(-c3ccc(NS(=O)(=O)c4ccccc4)cc3)no2)c1C,-40,-95,-28,-30,-34,-10
COc1ccc(NC(=O)C2CCN(c3cncnc3N(C)C)CC2)cc1OC,72*,-8,-11,-2,2,-2
O=C(c1ccc(Cn2c(=O)[nH]c3ccccc3c2=O)cc1)N1CCN(Cc2ccc3c(c2)OCO3)CC1,18,25,9,0,33*,4
O=c1[nH]c2c(cc1CNc1ccc(Oc3ccccc3)cc1)c(-c1ccc(F)cc1)nn2-c1ccccc1,-31,-146,77*,-11,27,63*
Cc1ccc(CNC(=O)c2cnc3ccccc3n2)cc1,-1,-17,11,30*,2,-5
COc1cc2ccccc2cc1C(=O)OCC(=O)N(C)c1ccccc1,-2,7,-11,0,4,1
O=C(Cc1ccccc1)NCc1nc2ccccc2[nH]1,0,-14,-1,-7,-3,-1
O=C(Nc1ccc(F)cc1F)c1ccc(-c2nc(-c3ccc(F)cc3)cs2)cc1,3,2,14,7,3,11
Cc1cc(NC(=O)COc2cccc(C(F)(F)F)c2)no1,8,13,24,12,48*,2
Cc1cc(NC(=O)COc2ccc3oc4c(c3c2)CCCC4)n(-c2ccccc2)n1,/,/,19,1,73*,39*
O=C(Nc1ccc2cn[nH]c2c1)c1cc(-c2ccco2)on1,-38,-215,41*,-17,-2,-1
COC(=O)c1sccc1NC(=O)c1cccs1,11,26,4,10,30*,7
O=C(CC1CCCC1)Nc1ccc(N2CCN(c3ccccc3)C2=O)nc1,1,9,-4,2,8,4
C[C@]12C(=O)N(c3cccc4ccccc34)C(=O)N1CCc1c2[nH]c2ccccc12,-2,0,-1,-10,0,14
COc1cccc(CNc2nn[nH]n2)c1OCc1ccc(Cl)cc1Cl,-4,0,-4,3,3,7
CN1CCc2nc(NC(=O)COc3ccc(C#N)cc3)sc2C1,33*,59*,-3,21,83*,-3
CCOC(=O)c1noc2ncn(Cc3nc(-c4ccc(C)cc4)oc3C)c(=O)c12,13,35*,6,6,31*,-2
CN1[C@@H](CCC(=O)N2CCN(c3ccccn3)CC2)CNC(=O)[C@@H]2[C@H]1CCN2CC(C)(C)C,-5,-13,-4,-2,-5,-1
CCC(=O)Nc1cc(-c2ccccc2)nn(CC(=O)N2CCc3ccccc32)c1=O,-25,-14,0,-11,-8,4
COc1ccc(-c2ccc(CC3CN(C(=O)c4cccc(OC)c4)CCNC3=O)cc2)cc1 (centres undefined),5,4,17,7,12,-1
CC(C)CCNC(=O)c1cnn2c(C(F)(F)F)cc(-c3ccccc3)nc12,-9,-3,-25,1,-1,9
CC(=O)Nc1nc2c(s1)CCc1ccccc1-2,39*,10,5,0,20,2
Cc1ccccc1NC(=O)Cn1cncc(-c2nc(-c3ccccc3)cs2)c1=O,-11,-154,-10,-39,60*,1
CC(Sc1n[nH]c2nc3ccccc3n12)C(=O)Nc1ccc2c(c1)OCCO2 (centres undefined),26,-9,-5,34*,39*,-4
SMILES,USP28 block,USP30 inh,USP8 block,OTUD3 inh,USP17 inh,USP10 inh
Cc1cc(NC(=O)CSc2nnc(-c3ccc4c(c3)OCCO4)o2)no1,-11,0,31*,-1,11,-4
CC(C)C(NC(=O)c1ccccc1Cl)C(=O)OCC(=O)NCc1ccc2c(c1)OCO2 (centres undefined),-3,0,1,-4,-5,0
O=C(CCCC(=O)c1ccccc1)Nc1ccc(O)cc1,13,-9,35*,8,12,0
COc1cc2c(cc1OC)C(c1ccccc1)N(Cc1ccno1)CC2 (centres undefined),3,20,8,16,0,1
COc1ccc(-c2cnc3ncnn3c2C)cc1OC,-1,6,1,2,0,1
COc1ccc(-c2cc(C(F)F)n3ncc(C(=O)Nc4cc(Cl)ccc4O)c3n2)cc1,1,5,-3,1,23,10
COc1ccccc1C(=O)Nc1ccc(-c2nc3ccccc3o2)c(O)c1,15,15,37*,25,14,32*
COc1ccc(NC(=O)c2ccnc(Nc3cccc(C)c3)c2)cc1,3,0,-152,5,0,-1
COc1cccc(NC(=O)CCCSc2nc3ccccc3[nH]2)c1,37*,-7,3,-1,-5,3
COc1ccc(-c2ccc(CCC(=O)Nc3c(C)cccc3C)o2)cc1,12,44*,1,5,26,2
CN(Cc1ccccc1)C(=O)Cn1cnc2c(cnn2C)c1=O,-13,-4,8,-8,1,0
O=C(Cc1ccc(S(=O)(=O)N2CCOCC2)s1)NCc1cccc(Cl)c1,-36,-260,40*,-25,6,-6
CC(=O)c1cccc(-c2cnc3sc(NCC4CCOCC4)nn23)c1,7,24,-3,14,5,6
COc1ccc(-c2noc(NCc3ccccc3F)n2)cc1OC,8,9,4,1,11,2
O=C(NC1CC1)c1nnn(-c2ccc(Cl)cc2)c1-c1cccnc1,-5,-4,-61,-1,-9,2
CCc1noc(-c2ccc(OCC(=O)Nc3ccccc3C(C)C)cc2)n1,-9,25,-21,1,41*,1
O=C(O)c1ccc2c(c1)C1(CCCCC1)CN2C(=O)Cc1cccnc1,-12,-48,-319,-4,-47,-10
CCOc1ccc(NC(=O)Cn2cnc(S(=O)(=O)N3CCc4ccccc43)c2)cc1,48*,11,1,12,80*,6

# Screening data: PubChem BioAssay, Buhrlage Lab, Dana-Farber Cancer Institute and Novartis Institutes for BioMedical Research (Cambridge, Mass)
